# Results filed as inconclusive are left out. Activity calls are given as the source filed them. The calls were made as follows, unless noted: active = hit-call score of the fitted dose curve at least 0.9, where 1 is the maximum; inactive = score below 0.9.
# Columns and labels:
# [1] = BSK_SAg_PBMCCytotoxicity: PBMC Cytotoxicity Assessment in the BioMAP Diversity Plus: SAg Assay (AID 2283093); settings: primary human HUVEC with PBMC;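 also: PBMC viability measured as Alamar Blue reduction fluorescence at 546/580 nm; fitted both ways against DMSO so a hit may be loss or gain of signal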;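 as to AC50: PBMC superantigen activated with SEB plus TSST-1 one hour after compound addition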
# How it was run: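 Human umbilical vein endothelial cells co-cultured with PBMC; PBMC (75,000/well) pre-treated with compound 1 h, then activated with SEB and TSST-1 (20 ng/mL final each) for 90 h. Alamar Blue added 6 h, fluorescence 546/580 nm; bidirectional fit versus DMSO.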
# [2] = read-out: Interleukin-8 (IL8), CXCL8 (gene 3576); assay: BSK_SAg_IL8: BioMAP Diversity Plus: SAg Assay for Interleukin-8 (IL8) Biomarker Activity (AID 2283094); settings: primary human HUVEC with PBMC; actives raise or lower the signal
# How it was run: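 Human umbilical vein endothelial cells co-cultured with PBMC, stimulated with superantigen; IL-8 measured by ELISA 24 h after chemical dosing. Bidirectional fitting versus DMSO; SRB staining in parallel cultures tracks cytotoxicity.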
# [3] = BSK_SAg_Proliferation: Cell Proliferation Assessment in the BioMAP Diversity Plus: SAg Assay (AID 2283095); settings: primary human HUVEC with PBMC
# How it was run: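 Human umbilical vein endothelial cells co-cultured with PBMC; sulforhodamine B total-protein staining (0.1% SRB after 10% TCA fixation, absorbance 560 nm) at 96 h in sub-confluent culture. Fitted bidirectionally against DMSO.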
# [4] = BSK_SAg_SRB: Viability Assessment in the BioMAP Diversity Plus: SAg Assay (AID 2283096); settings: primary human HUVEC with PBMC;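 also: cells read one day after compound addition; hits may be either gain or loss of signal compared with DMSO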
# How it was run: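 Endothelial/PBMC primary human co-culture; compound 24 h; fix 10% TCA, stain 0.1% SRB, A560; protein content as cytotoxicity proxy; bidirectional curve fit, DMSO = baseline.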
# [5] = target: human CYP2D6, CYP2D6 (gene 1565) (UniProt P10635); assay: NVS_ADME_hCYP2D6: NovaScreen (NVS) CYP450-related Enzyme Activity (ADME) Assay for human CYP2D6 (AID 2283107; active = hit-call score of the fitted dose curve at least 0.9, where 1 is the maximum)
# How it was run: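 Cell-free assay using recombinant enzyme expressed in insect cells, with fluorescence-intensity readout of enzyme activity 1 hour after chemical dosing. Loss of signal versus acetonitrile negative control indicates inhibition. Primary screen ran in duplicate at 10 uM; actives were retested in concentration series.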
# [6] = target: human CYP19A1, CYP19A1 (gene 1588) (UniProt P11511); assay: NVS_ADME_hCYP19A1: NovaScreen (NVS) CYP450-related Enzyme Activity (ADME) Assay for human CYP19A1 (AID 2283098; active = hit-call score of the fitted dose curve at least 0.9, where 1 is the maximum)
# How it was run: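 Cell-free enzyme assay with recombinant protein and a specific fluorogenic substrate, read by fluorescence intensity 0.5 h after dosing. Primary screen ran in duplicate at 10 uM; actives were retested in concentration series. Loss of signal versus acetonitrile baseline.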
# [7] = target: human CYP2A6, CYP2A6 (gene 1548) (UniProt P11509); assay: NVS_ADME_hCYP2A6: NovaScreen (NVS) CYP450-related Enzyme Activity (ADME) Assay for human CYP2A6 (AID 2283099; active = hit-call score of the fitted dose curve at least 0.9, where 1 is the maximum)
# How it was run: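 Cell-free fluorescence readout of recombinant human CYP2A6 expressed in insect cells, read 0.5 h after dosing; loss of signal versus acetonitrile negative control. Primary screen in duplicate at 10 uM; actives re-run in concentration-response up to 20 uM.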
# [8] = target: human CYP1A1, CYP1A1 (gene 1543) (UniProt P04798); assay: NVS_ADME_hCYP1A1: NovaScreen (NVS) CYP450-related Enzyme Activity (ADME) Assay for human CYP1A1 (AID 2283100; active = hit-call score of the fitted dose curve at least 0.9, where 1 is the maximum)
# How it was run: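 Cell-free fluorescence assay of recombinant human CYP1A1 activity with a specific substrate, read 1 h after dosing. Compounds were screened in duplicate at 10 uM, then hits tested in concentration-response up to 20 uM; acetonitrile served as baseline.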
# [9] = target: human CYP1A2, CYP1A2 (gene 1544) (UniProt P05177); assay: NVS_ADME_hCYP1A2: NovaScreen (NVS) CYP450-related Enzyme Activity (ADME) Assay for human CYP1A2 (AID 2283102; active = hit-call score of the fitted dose curve at least 0.9, where 1 is the maximum;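 as to AC50: potency for inhibition since loss of fluorescence marks reduced CYP1A2 activity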)
# How it was run: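 Cell-free recombinant human CYP1A2 expressed in insect cells, with fluorogenic substrate; fluorescence intensity read 0.5 h after dosing. Loss of signal relative to acetonitrile baseline scored. Primary screen in duplicate at 10 uM; actives retested in concentration series.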
# [10] = target: human CYP2B6, CYP2B6 (gene 1555) (UniProt P20813); assay: NVS_ADME_hCYP2B6: NovaScreen (NVS) CYP450-related Enzyme Activity (ADME) Assay for human CYP2B6 (AID 2283101; active = hit-call score of the fitted dose curve at least 0.9, where 1 is the maximum)
# How it was run: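 Recombinant protein, specific fluorescent substrate, read at 1 h post-dosing. Primary: single 10 uM, duplicate; follow-up: concentration series. Activity = signal loss vs acetonitrile baseline, with positive and negative controls on every plate.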
# human CYP1A1, CYP1A1 (gene 1543), sequence (P04798 whole entry, looked up): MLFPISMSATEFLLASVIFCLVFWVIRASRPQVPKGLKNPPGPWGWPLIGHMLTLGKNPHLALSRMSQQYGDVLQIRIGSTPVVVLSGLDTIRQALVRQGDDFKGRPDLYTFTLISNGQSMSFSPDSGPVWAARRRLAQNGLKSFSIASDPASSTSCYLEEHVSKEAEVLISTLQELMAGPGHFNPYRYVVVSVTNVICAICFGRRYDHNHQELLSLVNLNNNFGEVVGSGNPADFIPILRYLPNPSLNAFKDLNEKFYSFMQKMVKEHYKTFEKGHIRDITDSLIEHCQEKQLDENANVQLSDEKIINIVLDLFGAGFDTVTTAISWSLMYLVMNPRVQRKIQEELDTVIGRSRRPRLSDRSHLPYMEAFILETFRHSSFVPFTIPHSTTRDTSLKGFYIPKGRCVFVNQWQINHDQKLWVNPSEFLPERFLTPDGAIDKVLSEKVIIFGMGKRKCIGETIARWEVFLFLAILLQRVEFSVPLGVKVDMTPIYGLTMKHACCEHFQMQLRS
# human CYP19A1, CYP19A1 (gene 1588), sequence (P11511 whole entry, looked up): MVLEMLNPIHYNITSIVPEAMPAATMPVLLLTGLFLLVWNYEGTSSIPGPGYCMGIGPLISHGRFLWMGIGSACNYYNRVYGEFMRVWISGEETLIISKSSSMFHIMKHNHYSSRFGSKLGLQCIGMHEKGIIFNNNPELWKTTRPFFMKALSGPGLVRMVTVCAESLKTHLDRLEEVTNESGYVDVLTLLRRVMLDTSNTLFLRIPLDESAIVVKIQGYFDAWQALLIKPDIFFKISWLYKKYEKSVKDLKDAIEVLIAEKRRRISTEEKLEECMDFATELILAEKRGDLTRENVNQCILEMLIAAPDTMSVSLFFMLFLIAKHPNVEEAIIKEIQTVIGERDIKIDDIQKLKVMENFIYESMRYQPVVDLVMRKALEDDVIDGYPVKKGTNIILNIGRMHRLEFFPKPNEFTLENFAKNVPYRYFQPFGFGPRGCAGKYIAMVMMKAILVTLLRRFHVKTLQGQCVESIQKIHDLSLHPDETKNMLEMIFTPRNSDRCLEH
# human CYP2D6, CYP2D6 (gene 1565), sequence (P10635 whole entry, looked up): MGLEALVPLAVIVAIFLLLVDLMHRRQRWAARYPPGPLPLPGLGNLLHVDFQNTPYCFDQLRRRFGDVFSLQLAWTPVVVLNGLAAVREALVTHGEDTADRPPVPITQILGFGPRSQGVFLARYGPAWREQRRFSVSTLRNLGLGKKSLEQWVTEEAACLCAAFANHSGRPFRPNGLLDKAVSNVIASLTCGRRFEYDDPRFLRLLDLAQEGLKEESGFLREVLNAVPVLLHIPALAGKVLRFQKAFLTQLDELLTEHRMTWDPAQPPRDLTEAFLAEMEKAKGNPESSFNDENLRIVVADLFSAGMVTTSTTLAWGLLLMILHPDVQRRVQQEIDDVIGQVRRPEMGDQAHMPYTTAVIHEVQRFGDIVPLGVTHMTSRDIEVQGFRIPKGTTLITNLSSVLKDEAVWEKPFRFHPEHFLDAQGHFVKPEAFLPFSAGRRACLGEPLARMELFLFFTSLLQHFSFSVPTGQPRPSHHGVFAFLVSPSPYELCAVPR
# human CYP2A6, CYP2A6 (gene 1548), sequence (P11509 whole entry, looked up): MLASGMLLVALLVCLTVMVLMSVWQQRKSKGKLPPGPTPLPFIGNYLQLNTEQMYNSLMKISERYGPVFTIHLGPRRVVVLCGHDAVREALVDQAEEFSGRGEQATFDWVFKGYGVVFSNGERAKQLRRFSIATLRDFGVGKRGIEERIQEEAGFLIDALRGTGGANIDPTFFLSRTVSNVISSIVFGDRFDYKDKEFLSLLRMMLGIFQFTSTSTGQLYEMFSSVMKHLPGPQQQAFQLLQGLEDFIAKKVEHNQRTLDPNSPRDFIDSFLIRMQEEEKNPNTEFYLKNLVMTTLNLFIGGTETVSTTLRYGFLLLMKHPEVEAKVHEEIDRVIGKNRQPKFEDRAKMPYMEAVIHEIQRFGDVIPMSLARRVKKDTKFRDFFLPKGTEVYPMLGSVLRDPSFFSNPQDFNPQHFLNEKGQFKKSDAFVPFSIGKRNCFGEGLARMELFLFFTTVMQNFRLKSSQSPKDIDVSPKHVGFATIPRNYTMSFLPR
# human CYP2B6, CYP2B6 (gene 1555), sequence (P20813 whole entry, looked up): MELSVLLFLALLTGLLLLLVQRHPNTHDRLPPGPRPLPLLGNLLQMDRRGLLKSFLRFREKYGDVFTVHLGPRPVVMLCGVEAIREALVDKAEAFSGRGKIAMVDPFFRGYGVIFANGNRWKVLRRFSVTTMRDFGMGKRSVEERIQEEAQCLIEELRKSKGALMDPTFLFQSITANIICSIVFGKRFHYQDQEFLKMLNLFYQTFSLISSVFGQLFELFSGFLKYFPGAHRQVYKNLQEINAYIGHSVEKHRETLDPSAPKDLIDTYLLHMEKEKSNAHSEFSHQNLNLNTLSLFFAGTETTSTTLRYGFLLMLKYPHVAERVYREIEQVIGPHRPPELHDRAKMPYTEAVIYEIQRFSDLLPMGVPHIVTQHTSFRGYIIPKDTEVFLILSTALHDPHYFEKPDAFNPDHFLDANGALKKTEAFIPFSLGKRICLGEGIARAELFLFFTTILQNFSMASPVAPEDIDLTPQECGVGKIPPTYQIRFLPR
# human CYP1A2, CYP1A2 (gene 1544), sequence (P05177 whole entry, looked up): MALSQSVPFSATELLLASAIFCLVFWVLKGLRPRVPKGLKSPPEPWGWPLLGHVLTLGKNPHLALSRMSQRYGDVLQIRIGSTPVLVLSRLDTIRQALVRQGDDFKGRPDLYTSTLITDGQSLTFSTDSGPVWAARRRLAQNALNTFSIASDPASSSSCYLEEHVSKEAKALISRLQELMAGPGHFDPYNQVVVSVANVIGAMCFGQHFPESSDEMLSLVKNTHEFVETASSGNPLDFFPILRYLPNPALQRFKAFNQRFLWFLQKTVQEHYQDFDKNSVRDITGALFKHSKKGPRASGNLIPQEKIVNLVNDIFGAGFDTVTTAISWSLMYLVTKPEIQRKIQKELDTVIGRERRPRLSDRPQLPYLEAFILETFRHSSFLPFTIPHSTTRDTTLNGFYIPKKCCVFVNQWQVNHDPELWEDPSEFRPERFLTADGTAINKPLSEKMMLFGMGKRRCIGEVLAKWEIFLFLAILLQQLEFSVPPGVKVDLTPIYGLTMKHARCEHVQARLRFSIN
smiles,measurement,setting,value
NC(=Nc1ccccc1)Nc1ccccc1,outcome,[1],inactive
same,outcome,[2],inactive
same,outcome,[3],inactive
same,outcome,[4],inactive
same,AC50,[5],0.984 µM (active)
Cc1cc(SC2=C(O)C[C@@](CCc3ccc(N)cc3)(C(C)C)OC2=O)c(C(C)(C)C)cc1CO,outcome,[1],inactive
same,outcome,[2],inactive
same,outcome,[3],inactive
same,outcome,[4],inactive
same,outcome,[6],inactive
CCCCCCC(C=O)=Cc1ccccc1,AC50,[1],31 µM (active)
same,AC50,[2],29.8 µM (active)
same,AC50,[3],34.9 µM (active)
same,AC50,[4],35.3 µM (active)
same,outcome,[6],inactive
CCc1nc(N)nc(N)c1-c1ccc(Cl)cc1,outcome,[1],inactive
same,outcome,[2],inactive
same,outcome,[3],inactive
same,outcome,[4],inactive
same,outcome,[7],inactive
CSc1ccc(Oc2ccc(S(N)(=O)=O)cc2CN(C)C)cc1C,outcome,[1],inactive
same,outcome,[2],inactive
same,AC50,[3],23.3 µM (active)
same,outcome,[4],inactive
same,AC50,[5],4.8 µM (active)
C=CCc1ccc(OC)c(OC)c1,outcome,[1],inactive
same,outcome,[2],inactive
same,outcome,[3],inactive
same,outcome,[4],inactive
same,outcome,[7],inactive
O=NO,outcome,[1],inactive
same,outcome,[2],inactive
same,outcome,[3],inactive
same,outcome,[4],inactive
CCC(C)N(C)C(=O)c1cc2ccccc2c(-c2ccccc2Cl)n1 (stereo not drawn),outcome,[1],inactive
same,outcome,[2],inactive
same,outcome,[3],inactive
same,outcome,[4],inactive
same,outcome,[8],inactive
O=C(N[C@@H](c1ccccc1)[C@@H]1CCCCN1)c1cccc(C(F)(F)F)c1Cl,AC50,[1],20 µM (active)
same,AC50,[2],14.3 µM (active)
same,AC50,[3],14.4 µM (active)
same,AC50,[4],26.5 µM (active)
same,outcome,[6],inactive
same,AC50,[5],1.06 µM (active)
O=C(O)c1cccnc1,outcome,[1],inactive
same,outcome,[2],inactive
same,outcome,[3],inactive
same,outcome,[4],inactive
COC(=O)[C@H]1[C@H]2C[C@@H]3c4[nH]c5cc(OC)ccc5c4CCN3C[C@H]2C[C@@H](OC(=O)c2cc(OC)c(OC)c(OC)c2)[C@@H]1OC,AC50,[1],23.9 µM (active)
same,AC50,[4],25.9 µM (active)
same,outcome,[8],inactive
O=Cc1ccccc1C=O,outcome,[2],inactive
same,outcome,[3],inactive
same,outcome,[4],inactive
CC(=O)[C@@]1(O)CC[C@H]2[C@@H]3CCC4=CC(=O)CC[C@]4(C)[C@H]3CC[C@@]21C,outcome,[2],inactive
same,outcome,[3],inactive
same,outcome,[4],inactive
CC(C)(O)c1ccc(CNC(=O)c2cccnc2Oc2ccc(F)cc2)cc1,outcome,[1],inactive
same,outcome,[2],inactive
same,outcome,[3],inactive
same,outcome,[4],inactive
same,outcome,[8],inactive
O=C(O)CN(CC(=O)O)CC(=O)O,outcome,[1],inactive
same,outcome,[2],inactive
same,AC50,[3],29.1 µM (active)
same,outcome,[4],inactive
same,outcome,[9],inactive
CC(COCC(C)OC(=O)c1ccccc1)OC(=O)c1ccccc1 (stereo not drawn),outcome,[1],inactive
same,outcome,[2],inactive
same,outcome,[3],inactive
same,outcome,[4],inactive
same,outcome,[10],inactive
same,AC50,[9],8.75 µM (active)
O=C1OC(c2ccc(O)cc2)(c2ccc(O)cc2)c2ccccc21,outcome,[1],inactive
same,AC50,[2],20 µM (active)
same,AC50,[3],29.3 µM (active)
same,outcome,[4],inactive
same,outcome,[7],inactive
same,outcome,[10],inactive
CO[C@@H]1COCC[C@@H]1N[C@@H]1CC[C@@](C(=O)N2CCc3ncc(C(F)(F)F)cc3C2)(C(C)C)C1,outcome,[2],inactive
same,outcome,[3],inactive
same,outcome,[4],inactive
CC(=O)S[C@H](C(=O)N[C@H]1Cc2ccccc2[C@H]2CCC[C@@H](C(=O)O)N2C1=O)C(C)C,outcome,[2],inactive
same,AC50,[3],7.81 µM (active)
same,outcome,[4],inactive
O=C1NC(=O)C(c2ccccc2)(c2ccccc2)N1,outcome,[2],inactive
same,outcome,[3],inactive
same,outcome,[4],inactive
CCCCCCCCCCCCCCCCO,outcome,[2],inactive
same,outcome,[3],inactive
same,outcome,[4],inactive
Oc1ccc(O)cc1,outcome,[2],inactive
same,AC50,[3],7.06 µM (active)
same,outcome,[4],inactive
Nc1nc(=S)c2[nH]cnc2[nH]1,outcome,[2],inactive
same,AC50,[3],13.5 µM (active)
same,outcome,[4],inactive
